Laboratory results: PubChem BioAssay (Tox21)
“And” between values parts separate entries of the source, which are not always exact repeats. Equal entries are not always repeated. Results filed as inconclusive are left out. More than one record can exist for a structure, and the calls need not agree. The source made the active and inactive calls. Unless noted, calls come from the whole dose curve; as a rule, active = well fitted curve in the direction sought with a large enough effect in the repeat runs; inconclusive = weak or mixed curves; inactive = no such curve, though single readings can be large; an effect the other way counts as inactive or inconclusive.

What was measured:
[1] = qHTS assay for small molecule agonists of the p53 signaling pathway (AID 651631; calls by dose curve; note: nearly all actives have a fitted effect of over 15% in size; note: potency is the fitted concentration of half-maximal effect)
Summary of the method: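 Fluorescence intensity from cleaved LiveBLAzer B/G substrate (2 h, room temperature) served as the signal. Beforehand, HCT-116 reporter cells bearing p53 response elements were treated 16 h at 37 °C with DMSO-dissolved compounds.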

[2] = qHTS assay for small molecules that induce genotoxicity in human embryonic kidney cells expressing luciferase-tagged ATAD5 (AID 651632); note: nearly all actives have a fitted effect of over 15% in size; note: potency is the fitted concentration of half-maximal effect
Summary of the method: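 Concentration-response screen for ATAD5 upregulation in HEK293T luciferase reporter cells; 16 hr treatment at 37C, then luminescence after 30 min with Amplite at room temperature.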

[3] = qHTS assay for small molecule agonists of the p53 signaling pathway - cell viability (AID 651633; calls by dose curve; note: nearly all actives have a fitted effect of over 30% in size; note: potency is the fitted concentration of half-maximal effect)
Summary of the method: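 Viability counter-read: CellTiter-Glo luminescence (30 min, room temperature) in the same p53RE-bla plates. These plates had been exposed to compounds for 16 h at 37 C.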

[4] = qHTS assay for small molecules that induce genotoxicity in human embryonic kidney cells expressing luciferase-tagged ATAD5 - cell viability (AID 651634; calls by dose curve; note: nearly all actives have a fitted effect of over 25% in size; note: potency is the fitted concentration of half-maximal effect)
Summary of the method: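 15.5 hr compound or vehicle exposure of HEK293T cells expressing luciferase-tagged ATAD5 at 37C; live-cell protease activity is read by fluorescence after 30 min of CellTiter-Fluor.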

[5] = qHTS assay for small molecule disruptors of the mitochondrial membrane potential - cell viability (AID 720634; calls by dose curve; note: nearly all actives have a fitted effect of over 20% in size; note: potency is the fitted concentration of half-maximal effect)
Summary of the method: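 In this qHTS format, HepG2 cells plated overnight were pinned with compound, incubated 1 hr, and assayed for ATP luminescence with CellTiter-Glo after m-MPI dye addition.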

[6] = qHTS assay for small molecule disruptors of the mitochondrial membrane potential (AID 720635); note: potency is the fitted concentration of half-maximal effect
Summary of the method: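 Mitochondrial membrane potential tracked with Mito-MPS dye, red aggregates (ex 540/em 590 nm) against green monomers (ex 490/em 535 nm). Compound treatment 1 hr at 37C, dye 30 min in HepG2.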

[7] = qHTS assay to test for compound auto fluorescence at 590 nm (red) in HepG2 cells (AID 720674)
Summary of the method: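 Red autofluorescence (Ex/Em 540/590 nm, Rose Bengal sodium equivalents) was measured in HepG2 cells, 2,000 per well in MEM plus 10% FBS, plated overnight at 37 C. Readings were taken 1 hr after adding 23 nL compound or DMSO, at 37 C and 5% CO2.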

[8] = qHTS assay to test for compound auto fluorescence at 535 nm (green) in HepG2 cells (AID 720675)
[9] = qHTS assay to test for compound auto fluorescence at 460 nm (blue) in HEK293 cells (AID 720678)
Summary of the method: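 HEK293 cells (2,000 per well, medium with 10% dialyzed FBS) attached for 4-5 hr at 37C, then received compound and stood overnight at 37C, 5% CO2. Blue fluorescence was read at Ex/Em 405/460 nm and expressed relative to triamterene.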

[10] = qHTS assay to test for compound auto fluorescence at 590 nm (red) in HEK293 cells (AID 720679)
Summary of the method: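 HEK293 cells (2,000/well, medium with 10% dialyzed FBS) attached for 4-5 hr at 37C, received 23 nL compound and were incubated overnight at 37C, 5% CO2. Red fluorescence was then read at 540/590nm Ex/Em, referenced to Rose Bengal sodium.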

Measured: Potency

O=C(O)CP(=O)(O)O
inactive: [1] | [2] | [3] | [4] | [5] | [6] | [7] | [8] | [9] | [10]

CC1=CC(=O)c2ccccc2C1=O
inactive: [2] | [4] | [7] | [8] | [9]
inactive and 54.5 µM (active): [5]
active: [1] 38.6 µM | [3] 24.3 µM

c1ccc2n[nH]nc2c1
inactive: [1] | [2] | [3] | [4] | [5] | [6] | [7] | [8] | [9] | [10]

COC(=O)c1cccc(C(=O)OC)c1
inactive: [1] | [2] | [3] | [4] | [5] | [6] | [7] | [8] | [9] | [10]

CC(C)(O)CCC(C)(C)O
inactive: [1] | [2] | [3] | [4] | [5] | [6] | [7] | [8] | [9] | [10]

CCCNC(C)C(=O)Nc1ccccc1C (stereo not given)
inactive: [1] | [2] | [3] | [4] | [5] | [6] | [7] | [8] | [9] | [10]

CC(=O)OCCOCCOCCOC(C)=O
inactive: [1] | [2] | [3] | [4] | [5] | [6] | [7] | [8] | [9] | [10]

CO[Si](OC)(OC)c1ccccc1
inactive: [1] | [2] | [3] | [4] | [5] | [6] | [7] | [8] | [9] | [10]

NC(N)=NC(=O)Cc1c(Cl)cccc1Cl
inactive: [1] | [2] | [3] | [4] | [5] | [6] | [7] | [8] | [9]

CCN1CCCC1CNC(=O)c1cc(S(=O)(=O)CC)c(N)cc1OC (stereo not given)
inactive: [1] | [2] | [3] | [4] | [5] | [6] | [7] | [8] | [9]

COC(=O)[C@H]1[C@H]2C[C@@H]3c4[nH]c5cc(OC)ccc5c4CCN3C[C@H]2C[C@@H](OC(=O)c2cc(OC)c(OC)c(OC)c2)[C@@H]1OC
inactive: [1] | [2] | [3] | [4] | [5] | [7] | [8] | [9]
active: [6] 48.5 µM

CC[C@H]1CN2CCc3cc(OC)c(OC)cc3[C@@H]2C[C@@H]1C[C@H]1NCCc2cc(OC)c(OC)cc21
active: [1] 0.0387 µM | [4] 168 nM and 194 nM
inactive: [2] | [3] | [5] | [7] | [8] | [9]

C=C(C)C(=O)O
inactive: [1] | [2] | [3] | [4] | [5] | [7] | [8] | [9] | [10]

CCOc1ccccc1C(N)=O
inactive: [1] | [2] | [3] | [4] | [5] | [6] | [7] | [8] | [9]

Nc1cc(Cl)c(-c2cc(Cl)c(N)cc2Cl)cc1Cl
active: [1] 68.5 µM and 68.6 µM | [2] 13.7 µM | [3] 61.1 µM and 54.5 µM | [4] 30.6 µM | [5] 48.5 µM and 54.5 µM | [6] 9.68 µM and 13.7 µM
inactive: [7] | [8] | [9]

Oc1c(Cl)cc(Cl)cc1Sc1cc(Cl)cc(Cl)c1O
13.7 µM (active) and inactive: [5]
active: [1] 11.9 µM and 34.9 µM and 21.7 µM | [4] 11.9 µM and 30.7 µM and 48.6 µM
inactive: [2] | [7] | [8] | [9] | [10]

CC(C)(C)NCC(O)c1cc(O)cc(O)c1 (stereo not given)
inactive: [1] | [2] | [3] | [5] | [6] | [7] | [8] | [9] | [10]

Cc1ccnc2c1NC(=O)c1cccnc1N2C1CC1
inactive: [1] | [3] | [4] | [5] | [7] | [8] | [9] | [10]

CC1=C(C=O)C(C)(C)CC=C1
inactive: [1] | [2] | [3] | [5] | [7] | [8] | [9] | [10]

CCC[C@H](N[C@@H](C)C(=O)N1[C@H](C(=O)O)C[C@@H]2CCCC[C@@H]21)C(=O)OCC
inactive: [1] | [3] | [4] | [5] | [6] | [7] | [8] | [9] | [10]

CCCCOCCOC(=O)c1ccccc1C(=O)OCCOCCCC
inactive: [1] | [3] | [4] | [5] | [7] | [8] | [9]

Cc1cc(C(C)(C)C)c(O)c(C(C)(C)C)c1
active: [6] 48.7 µM and 24.3 µM
inactive: [1] | [2] | [3] | [5] | [7] | [8] | [9] | [10]

CC(C)CCOC(=O)c1ccc(N(C)C)cc1
inactive: [1] | [3] | [4] | [7] | [8] | [9]
active: [2] 13.3 µM
